Experimental data published in PubChem BioAssay (NCATS).
Where “and” joins values, the source holds several entries; their conditions need not be identical. Identical values can stand only once. Records with an inconclusive call do not appear. Some compounds were tested as several samples or in several runs, with calls that do not always agree. Calls of active or inactive are those of the source. The call rests on the fitted dose curve; in most records, active means well fitted curve in the direction sought with a large enough effect; inconclusive means small, poorly fitted or top-dose-only effect, or another doubt; inactive means no such curve, though single readings can be large; an effect the other way counts as inactive or inconclusive.

Assay: Viability qHTS for spleen associated tyrosine kinase inhibitor (SYKi) drug resistant MV4-11 cells (AID 1963824); further: potency means the concentration at half of the fitted maximal effect
Details: SYKi-resistant MV4-11 viability, CellTiter-Glo, 72 h; series mostly up to 45 µM; viability, % of control: at the top concentration
Procedure, shortened: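 SYK inhibitor-resistant MV4-11 AML cells, 500 per well, added to predispensed compounds and incubated 72 hr at 37 C, 5% CO2. Viability measured by CellTiter-Glo luminescence after 10 min at room temperature.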
Further: nearly all actives have a fitted effect of over 35% in size.

Structure (SMILES) | viability, % of control | Potency
CC(Cc1ccc(O)cc1)NCC(O)c1cc(O)cc(O)c1 (configuration not stated) | 46.5% (inactive) | –
CN[C@@H](C)[C@H](O)c1ccccc1 | 98.9% (inactive) | –
Oc1cccc2cccnc12 | 78.2% (inactive) | –
COc1ccsc1CNCC[C@@]1(c2ccccn2)CCOC2(CCCC2)C1 | 93.6% (inactive) | –
CCC1(c2ccccc2)CCC(=O)NC1=O (configuration not stated) | – | 13.3 µM (active)
CC1NCCOC1c1ccccc1 (configuration not stated) | 113% (inactive) | –
C#CCN(C)[C@H](C)Cc1ccccc1 | – | inactive
C[C@@H](N)[C@@H](O)c1ccccc1 | 83% (inactive) | –
CN1[C@@H]2CC[C@H]1CC(OC(=O)c1cc(Cl)cc(Cl)c1)C2 (some centres not stated) | 92.4% (inactive) | –
O=C(O)c1ccc(=O)[nH]c1 | 109% (inactive) | –
CC(C)(C)NCC(O)c1ccccc1Cl (configuration not stated) | 88.4% (inactive) | –
O=C(O)C(Cl)Cl | – | inactive
NC(=O)OCCCc1ccccc1 | 89.6% (inactive) | –
O=C1CC[C@@]2(O)[C@H]3Cc4ccc(O)c5c4[C@@]2(CCN3CC2CC2)[C@H]1O5 | – | inactive
CCC1(CC)C(=O)C=CNC1=O | 80.4% (inactive) | –
CC(C)NCC(O)c1ccc([N+](=O)[O-])cc1 (configuration not stated) | 72.6% (inactive) | –
O=P1(N(CCCl)CCCl)NCCCO1 (configuration not stated) | – | inactive
CCS(=O)(=O)C(C)(C)S(=O)(=O)CC | 100% (inactive) | –
COC(=O)C1=CCCN(C)C1 | 96.6% (inactive) | –
C=C1CC[C@@]2(O)[C@H]3Cc4ccc(O)c5c4[C@@]2(CCN3CC2CC2)[C@H]1O5 | 99.5% (inactive) | –

Structure (SMILES) | viability, % of control | Potency
Cc1sc2c(c1C)C(c1ccc(Cl)cc1)=NC(CC(=O)Nc1ccc(O)cc1)c1nnc(C)n1-2 (configuration not stated) | – | 0.105 µM (active)
O=C(Oc1ccc([N+](=O)[O-])cc1)N1CCN(Cc2cccc(Oc3ccccc3)c2)CC1 | – | 13.2 µM (active)
Cn1c(CCCC(=O)O)nc2cc(N(CCCl)CCCl)ccc21 | – | inactive and 11.8 µM (active)
CCNc1nc(Cl)nc(NCC)n1 | 102% (inactive) | –
COC(=O)[C@@H](N)CCCN/C(N)=N/[N+](=O)[O-] | 100% (inactive) | –
CN1C(=O)COc2c(C(=O)NC3CN4CCC3CC4)cc(Cl)cc21 (configuration not stated) | – | inactive
Cc1cn(C[C@H](N)C(=O)O)c(=O)n(Cc2cc(-c3ccccc3)sc2C(=O)O)c1=O | 99.5% (inactive) | –
CCOC(=O)NC(C)(C)Cc1ccc(Cl)cc1 | 95.5% (inactive) | –
CCC(C(N)=O)N1CCCC1=O (configuration not stated) | 104% (inactive) | –
C=CCN1CC[C@]23c4c5ccc(O)c4O[C@H]2C(=O)CC[C@@]3(O)[C@H]1C5 | 86.8% (inactive) | –
CSCC[C@@H](NC(=O)[C@@H](Cc1ccccc1)NC(=O)CNC(=O)CNC(=O)[C@@H](N)Cc1ccc(O)cc1)C(=O)O | 97.3% (inactive) | –
CC(C)(C)NCC(O)c1cc(Cl)c(N)c(C(F)(F)F)c1 (configuration not stated) | 89.2% (inactive) | –
N[C@@H]1C[C@H]1c1ccccc1 | – | 11.9 µM (active) and 3.72 µM (active)
CCCN(CCC)c1c([N+](=O)[O-])cc(S(N)(=O)=O)cc1[N+](=O)[O-] | – | 21.7 µM (active)
C1CCC(NC2CCCCC2)CC1 | 63.6% (inactive) | –
CC(O)CN1CCN(CC(=O)[O-])CCN(CC(=O)[O-])CCN(CC(=O)[O-])CC1.[Gd+3] (configuration not stated) | 97.7% (inactive) | –
NN=C(N)N | 85.3% (inactive) | –
CN1CCN(C(=O)O[C@H]2c3nccnc3C(=O)N2c2ccc(Cl)cn2)CC1 | 70.7% (inactive) | –
CCCC(C)(COC(N)=O)COC(=O)NC(C)C (configuration not stated) | 78.8% (inactive) | –

Assay: Quantitative highthroughput screen to assess conditional lethalithy of NOMO1 cells grown in RPMI1640 with untreated serum (RPMI+s) (AID 1963876);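 further: 100% = DMSO wells and 0% = empty wells without cells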
Details: NOMO1 AML cells in RPMI+serum, CellTiter-Glo viability, 48 h; series mostly up to 45.8 µM; viability: at the top concentration
Procedure, shortened: (§1)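 Each medium arm—HPLM with 10% dialyzed FBS, or RPMI1640 with 5 mM glucose and 10% untreated or dialyzed FBS—was screened against an 11-point, 3-fold compound titration for 48 h at 37 °C, with CellTiter-Glo luminescence as endpoint.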

Structure (SMILES) | viability
O=C(Oc1ccc([N+](=O)[O-])cc1)N1CCN(Cc2cccc(Oc3ccccc3)c2)CC1 | 98.2% (inactive)
CN1C(=O)COc2c(C(=O)NC3CN4CCC3CC4)cc(Cl)cc21 (configuration not stated) | 98.2% (inactive)
CN1CCN(C(=O)O[C@H]2c3nccnc3C(=O)N2c2ccc(Cl)cn2)CC1 | 92.1% (inactive)

Assay: Quantitative highthroughput screen to assess conditional lethalithy of NOMO1 cells grown in Human Plasma-Like Medium with dialyzed fetal bovine serum (HPLM+ds) (AID 1963878); further: potency means the concentration at half of the fitted maximal effect;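 on Viability: 100% = DMSO wells and 0% = empty wells on each plate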
Details: NOMO1 AML cells in HPLM+ds, CellTiter-Glo viability, 48 h; series mostly up to 45.8 µM; viability: at the top concentration
Procedure, shortened: as §1

Structure (SMILES) | viability | Potency
C#CCN(C)[C@H](C)Cc1ccccc1 | 82.2% (inactive) | –
O=C1CC[C@@]2(O)[C@H]3Cc4ccc(O)c5c4[C@@]2(CCN3CC2CC2)[C@H]1O5 | – | 9.35 µM (active)
CCCC(C)(COC(N)=O)COC(=O)NC(C)C (configuration not stated) | 108% (inactive) | –

Assay: Quantitative highthroughput screen to assess conditional lethalithy of P12 Ichikawa cells grown in Human Plasma-Like Medium with dialyzed fetal bovine serum (HPLM+ds) (AID 1963879); further: potency means the concentration at half of the fitted maximal effect
Details: ATP luminescence, 48 h; Potency: viability; series mostly up to 45.8 µM; viability: at the top concentration
Procedure, shortened: as §1

Structure (SMILES) | viability | Potency
O=C1CC[C@@]2(O)[C@H]3Cc4ccc(O)c5c4[C@@]2(CCN3CC2CC2)[C@H]1O5 | 96.1% (inactive) | –
O=P1(N(CCCl)CCCl)NCCCO1 (configuration not stated) | – | 10.5 µM (active)
O=C(Oc1ccc([N+](=O)[O-])cc1)N1CCN(Cc2cccc(Oc3ccccc3)c2)CC1 | 96.5% (inactive) | –
Cn1c(CCCC(=O)O)nc2cc(N(CCCl)CCCl)ccc21 | 91.6% (inactive) | –
CN1C(=O)COc2c(C(=O)NC3CN4CCC3CC4)cc(Cl)cc21 (configuration not stated) | 112% (inactive) | –
CN1CCN(C(=O)O[C@H]2c3nccnc3C(=O)N2c2ccc(Cl)cn2)CC1 | 99.3% (inactive) | –
CCCC(C)(COC(N)=O)COC(=O)NC(C)C (configuration not stated) | 93.2% (inactive) | –

Assay: Quantitative highthroughput screen to assess conditional lethalithy of P12 Ichikawa cells grown in RPMI1640 with dialyzed fetal bovine serum (RPMI+ds) (AID 1963880);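 further: 100% = DMSO wells and 0% = empty wells on each plate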
Details: ATP luminescence, 48 h; Potency: P12-Ichikawa viability; series mostly up to 45.8 µM; viability: at the top concentration
Procedure, shortened: as §1

Structure (SMILES) | viability
O=C(Oc1ccc([N+](=O)[O-])cc1)N1CCN(Cc2cccc(Oc3ccccc3)c2)CC1 | 102% (inactive)
CN1C(=O)COc2c(C(=O)NC3CN4CCC3CC4)cc(Cl)cc21 (configuration not stated) | 108% (inactive)
CSCC[C@@H](NC(=O)[C@@H](Cc1ccccc1)NC(=O)CNC(=O)CNC(=O)[C@@H](N)Cc1ccc(O)cc1)C(=O)O | 108% (inactive)
CN1CCN(C(=O)O[C@H]2c3nccnc3C(=O)N2c2ccc(Cl)cn2)CC1 | 90% (inactive)
CCCC(C)(COC(N)=O)COC(=O)NC(C)C (configuration not stated) | 105% (inactive)
